# Experimental data as given in PubChem BioAssay (NCATS).
# Where “and” joins values, the source holds several entries; their conditions need not be identical. Equal values may be shown once. Results filed as inconclusive are left out. Entries that show only a call come without a potency. Values without a mark were called inactive. Calls of active or inactive are those of the source. Calls come from the whole dose curve; as a rule, active = well fitted curve in the direction sought with a large enough effect; inconclusive = small, poorly fitted or top-dose-only effect, or another doubt; inactive = no such curve, though single readings can be large; an effect the other way counts as inactive or inconclusive.
# Experiments:
# [1] = Viability qHTS for spleen associated tyrosine kinase inhibitor (SYKi) naive MV4-11 cells (AID 1963823); note: nearly all actives have a fitted effect of over 40% in size
# In short: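 Compounds were dispensed acoustically onto plates, MV4-11 cells (SYKi-naive) added at 500 per well, and plates incubated 72 hr at 37 C. CellTiter-Glo was added and luminescence measured after 10 min.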
# [2] = Viability qHTS for spleen associated tyrosine kinase inhibitor (SYKi) drug resistant MV4-11 cells (AID 1963824); note: nearly all actives have a fitted effect of over 35% in size
# In short: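 SYK inhibitor-resistant MV4-11 AML cells, 500 per well, added to predispensed compounds and incubated 72 hr at 37 C, 5% CO2. Viability measured by CellTiter-Glo luminescence after 10 min at room temperature.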
# [3] = Quantitative highthroughput screen to assess conditional lethalithy of NOMO1 cells grown in RPMI1640 with untreated serum (RPMI+s) (AID 1963876); note: nearly all actives have a fitted effect of over 35% in size
# In short: (§1)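 Each medium arm—HPLM with 10% dialyzed FBS, or RPMI1640 with 5 mM glucose and 10% untreated or dialyzed FBS—was screened against an 11-point, 3-fold compound titration for 48 h at 37 °C, with CellTiter-Glo luminescence as endpoint.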
# [4] = Quantitative highthroughput screen to assess conditional lethalithy of NOMO1 cells grown in RPMI1640 with dialyzed fetal bovine serum (RPMI+ds) (AID 1963877); note: nearly all actives have a fitted effect of over 30% in size; for Viability: series mostly up to about 46 µM
# In short: as §1
# [5] = Quantitative highthroughput screen to assess conditional lethalithy of NOMO1 cells grown in Human Plasma-Like Medium with dialyzed fetal bovine serum (HPLM+ds) (AID 1963878); note: nearly all actives have a fitted effect of over 35% in size
# In short: as §1
# [6] = Quantitative highthroughput screen to assess conditional lethalithy of P12 Ichikawa cells grown in Human Plasma-Like Medium with dialyzed fetal bovine serum (HPLM+ds) (AID 1963879); settings: Potency: viability; note: nearly all actives have a fitted effect of over 35% in size; for Viability: series mostly up to about 46 µM
# In short: as §1
# [7] = Quantitative highthroughput screen to assess conditional lethalithy of P12 Ichikawa cells grown in RPMI1640 with dialyzed fetal bovine serum (RPMI+ds) (AID 1963880); settings: Potency: P12-Ichikawa viability; note: nearly all actives have a fitted effect of over 35% in size
# In short: as §1
# [8] = Quantitative highthroughput screen to assess conditional lethalithy of P12 Ichikawa cells grown in RPMI1640 with untreated serum (RPMI+s) (AID 1963881); settings: Potency: viability; note: nearly all actives have a fitted effect of over 35% in size; for Viability: series mostly up to about 46 µM
# In short: as §1
# [9] = Quantitative highthroughput screen to assess conditional lethalithy of SEM cells grown in Human Plasma-Like Medium with dialyzed fetal bovine serum (HPLM+ds) (AID 1963882); note: nearly all actives have a fitted effect of over 35% in size; for Viability: series mostly up to about 46 µM
# In short: as §1
# [10] = Quantitative highthroughput screen to assess conditional lethalithy of SEM cells grown in RPMI1640 with unreated serum (RPMI+s) (AID 1963883); note: nearly all actives have a fitted effect of over 35% in size
# In short: as §1
# [11] = Quantitative highthroughput screen to assess conditional lethalithy of SEM cells grown in RPMI1640 with dialyzed fetal bovine serum (RPMI+ds) (AID 1963884); note: nearly all actives have a fitted effect of over 35% in size; for Viability: series mostly up to about 46 µM
# In short: as §1
# [12] = Cellular viability qHTS for adrenocortical cancer (ACC) cell line SW-13 (AID 1963989); settings: SW-13 ACC cells viability, CellTiter-Glo, 48 h; activity (max response): stronger effect = lower value; note: nearly all actives have a fitted effect of over 65% in size;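 for activity (max response): cells grown in serum-free medium with ITS supplement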
# In short: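 48 h treatment, SW-13 in ITS/DMEM serum-free; doses up to 46 uM; readout CellTiter-Glo luminescence; curve fit four-parameter logistic.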
# [13] = Cellular viability qHTS for adrenocortical cancer (ACC) cell line NCI-H295R (AID 1963990); note: nearly all actives have a fitted effect of over 60% in size
# In short: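 Compound titrations (up to 46 uM final) are applied to NCI-H295R cultures for 48 h at 37C. Viable cell number is estimated by CellTiter-Glo signal, normalised to DMSO and doxorubicin controls.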
# Potency is the fitted concentration of half-maximal effect.
Structure (SMILES),Potency [1],Potency [2],Potency [3],Potency [4],Potency [5],Potency [6],Potency [7],Potency [8],Potency [9],Potency [10],Potency [11],activity (max response) [12],Potency [13],Potency [12],viability (% of control) [1],"viability, % of control [2]"
Cc1cc(-c2ncc(CC(=O)Nc3ccc(-c4cnccn4)cn3)cc2C)ccn1,5.25 µM (active),2.06 µM (active),inactive,inactive,inactive,inactive,inactive,inactive,inactive,inactive,inactive,-24.1%,inactive,,,
CC(C)(N)c1ccc(-c2nc3ccccc3nc2-c2ccccc2)cc1,9.2 µM (active),14.8 µM (active),74.3 nM (active),83.3 nM (active),23.5 nM (active),23.5 nM (active),74.3 nM (active),93.5 nM (active),46.9 nM (active),14.8 nM (active),33.2 nM (active),,,,,
Cc1nc(C(=O)NCC(=O)O)c(O)c2ccc(Oc3ccccc3)cc12,inactive,inactive,inactive,inactive,inactive,inactive,inactive,inactive,inactive,inactive,inactive,0.299%,,,,
C[N+]1(C)[C@@H]2C[C@@H](OC(=O)C(O)(c3cccs3)c3cccs3)C[C@H]1[C@@H]1O[C@@H]12,inactive,inactive,inactive,inactive,inactive,inactive,inactive,inactive,inactive,inactive,inactive,,,,,
CC(=O)NC(C)c1ccc(Oc2ccc(OC(C)C)cc2)cc1 (configuration not stated),10.8 µM (active),10.8 µM (active),inactive,inactive,inactive,inactive,inactive,inactive,inactive,inactive,inactive,,,,,
CN1CCN(Cc2ccc(NC(=O)Nc3ccc(Oc4cc(NC(=O)C5CC5)ncn4)cc3)cc2C(F)(F)F)CC1,inactive,inactive,418 nM (active),418 nM (active),372 nM (active),526 nM (active),418 nM (active),469 nM (active),20.9 nM (active),11.8 nM (active),8.3 nM (active),,1.26 µM (active),0.316 µM (active),,
COC(=O)C1=C(C)NC(C)=C(C(=O)OCCCN2CCC(c3ccccc3)(c3ccccc3)CC2)C1c1cccc([N+](=O)[O-])c1 (configuration not stated),4.68 µM (active) and 8.41 µM (active),4.68 µM (active) and 7.5 µM (active),inactive,inactive,inactive,inactive,inactive,inactive,inactive,inactive,inactive,,7.08 µM (active) and 8.2 µM (active),5.62 µM (active) and 13 µM (active),,
CCOc1ccccc1OCCNC(C)Cc1ccc(OC)c(S(N)(=O)=O)c1 (configuration not stated),inactive,inactive,inactive,inactive,inactive,inactive,inactive,inactive,inactive,inactive,inactive,,,,,
CN(C)c1ccc(Nc2nc(N)n(C(=O)c3c(F)cccc3F)n2)cc1,3.66 µM (active),4.17 µM (active),inactive,11800 nM (active),,,,,,,,,,,,
COc1cc(Nc2nc3c(s2)CCCC3c2ccccc2)ccc1-n1cnc(C)c1 (configuration not stated),,,,,,,,,,,,,,,89.8% [at 9.25 µM],109% [at 9.25 µM]
CC(C)(OCc1nn(Cc2ccccc2)c2ccccc12)C(=O)O,inactive,inactive,inactive,inactive,inactive,inactive,inactive,inactive,inactive,inactive,inactive,3.54%,inactive,,,
Nc1ncnc2ccccc12,inactive,inactive,inactive,inactive,inactive,inactive,inactive,inactive,inactive,inactive,inactive,12%,inactive,,,
CC(C)NCC(O)COc1ccc(COCCOC(C)C)cc1 (configuration not stated),inactive,inactive,inactive,inactive,inactive,inactive,inactive,inactive,inactive,inactive,inactive,0.903%,inactive,,,
COc1ccc(/C=C/C(=O)O[C@@H]2[C@@H](OC(C)=O)[C@@H](OC(C)=O)[C@H](O[C@H]3[C@@H]4C=CO[C@@H](O[C@@H]5O[C@H](CO)[C@@H](O)[C@H](O)[C@H]5O)[C@@H]4[C@@]4(CO)O[C@@H]34)O[C@H]2C)cc1,inactive,inactive,,,,,,,,,,,,,,
Nc1ccc(S(N)(=O)=O)cc1,inactive,inactive,inactive,inactive,inactive,inactive,inactive,inactive,inactive,inactive,inactive,16.5% and -23.7%,inactive,,,
COC(=O)C1C2CC3c4[nH]c5cc(OC)ccc5c4CCN3CC2CC(OC(=O)c2cc(OC)c(OC)c(OC)c2)C1OC (configuration not stated),16.6 µM (active),11.8 µM (active),inactive,inactive,inactive,inactive,inactive,inactive,inactive,inactive,inactive,-10.6%,,,,
Cc1cccc(CN2CCN(C(c3ccccc3)c3ccc(Cl)cc3)CC2)c1 (configuration not stated),20.9 µM (active),11.9 µM (active) and 26.3 µM (active),inactive,inactive,inactive,inactive,inactive,inactive,inactive,inactive,inactive,,,3.26 µM (active) and 28.2 µM (active),,
Cc1cccc(-c2[nH]c(C(C)(C)C)nc2-c2ccc3c(c2)OCO3)n1,2.35 µM (active),1.46 µM (active) and 2.09 µM (active),8330 nM (active),9350 nM (active),10500 nM (active),9350 nM (active),11800 nM (active),10500 nM (active),8330 nM (active),9350 nM (active),9350 nM (active),,4.47 µM (active),7.94 µM (active),,
O=C(/C=C\n1cnc(-c2cc(C(F)(F)F)cc(C(F)(F)F)c2)n1)NNc1cnccn1,0.833 µM (active),1.18 µM (active),1050 nM (active),933 nM (active),831 nM (active),588 nM (active),588 nM (active),524 nM (active),741 nM (active),588 nM (active),741 nM (active),,2.24 µM (active),12.6 µM (active),,
O=C(c1ccc(F)cc1)C1CCN(CCn2c(=O)[nH]c3ccccc3c2=O)CC1,inactive,16.8 µM (active),inactive,inactive,inactive,inactive,inactive,inactive,inactive,inactive,inactive,-13.7%,inactive,,,
CC(C)(C)OC(=O)Nc1ccc(-c2cc(C(=O)NCCCCCCC(=O)NO)no2)cc1,1.48 µM (active),1.48 µM (active),8330 nM (active),9350 nM (active),8330 nM (active),2640 nM (active),1050 nM (active),2350 nM (active),3720 nM (active),1480 nM (active),1320 nM (active),,2.82 µM (active),15.8 µM (active),,
CC(O)C1C(=O)N2C(C(=O)O)=C(SC3CNC(C(=O)N(C)C)C3)C(C)C12 (configuration not stated),inactive,inactive,inactive,inactive,inactive,inactive,inactive,inactive,inactive,inactive,inactive,,,,,
